Molecules are shown by their SMILES. About 79,000 compounds went through this panel and 15% of them were active in at least one assay; those are over-represented in the sample as a whole. Values without a mark were called inactive. Calls of active or inactive are those of the source. Cut-off read from the data, not from the text of the source: active = growth inhibition above about 70%; inactive = the rest.

From PubChem BioAssay (NCI) come the findings set out here.

The nature of experiment [1]: NCI Yeast Anticancer Drug Screen. Data for the rad50 strain (AID 155).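 Note: 0% = growth of vehicle-only cultures of the same strain.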 The following applies: S. cerevisiae rad50 strain growth inhibition, active compounds read high; at 50.0 µM unless noted. In a few lines: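 Relative growth inhibition (compound vs vehicle) was measured in yeast with a defined repair-gene alteration.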
A short description of experiment [2]: NCI Yeast Anticancer Drug Screen. Data for the mec2-1 strain (AID 157). The following applies: S. cerevisiae mec2-1 strain, active compounds read high; at 50.0 µM unless noted. In a few lines:
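Test agents were screened against the mec2-1 yeast strain, with defined DNA repair or cell cycle alteration. Growth was scored as inhibition against vehicle-only controls.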

Experiment [3] can be described thus: NCI Yeast Anticancer Drug Screen. Data for the sgs1 mgt1 strain (AID 161).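 Note: 0% = growth of cultures given vehicle only.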 The following applies: S. cerevisiae sgs1 mgt1 strain, active compounds read high; at 50.0 µM unless noted. In a few lines:
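Read-out: growth inhibition vs vehicle controls. Cells: mutant yeast strain deficient in DNA damage repair.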

Experiment [4] in a line: NCI Yeast Anticancer Drug Screen. Data for the cln2 rad14 strain (AID 165).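 Note: 0% = growth equal to vehicle treated cultures.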 The following applies: S. cerevisiae cln2 rad14 strain, active compounds read high; at 50.0 µM unless noted. A digest of the protocol:
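Growth of compound-exposed yeast (cln2 rad14 genotype) measured and expressed as inhibition relative to vehicle.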

The nature of experiment [5]: NCI Yeast Anticancer Drug Screen. Data for the bub3 strain (AID 167). The following applies: S. cerevisiae bub3 mutant strain, active compounds read high; at 50.0 µM unless noted. A digest of the protocol:
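Screening used yeast with an engineered genetic alteration affecting cell cycle control. Compound-exposed cultures were compared with vehicle cultures, and reduced growth was taken as inhibition.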

The nature of experiment [6]: NCI Yeast Anticancer Drug Screen. Data for the mlh1 rad18 strain (AID 175). The following applies: S. cerevisiae mlh1 rad18 strain growth inhibition, active compounds read high; at 50.0 µM unless noted. In a few lines: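 In this whole-cell yeast screen, a strain with altered DNA damage repair is challenged with compound, and its growth is measured against matched vehicle-treated controls.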

Take `Cc1cc2cccc(Cl)c2nc1C(=O)c1ccccc1`: the growth inhibition is -9.3% in experiment [1]; -12.3% in experiment [2]; -9.3% in experiment [3]; 22.4% in experiment [4]; -7.4% in experiment [5]; -12.6% in experiment [6].

Consider `CN(C)c1ccc(/C=C/C(=O)N[C@@H]2C(=O)N3[C@@H]2SC(C)(C)[C@@H]3C(=O)O)cc1`, for which the growth inhibition is -10.3% in experiment [1]; -10.8% in experiment [2]; -11.9% in experiment [3]; 6.35% in experiment [4]; -12.8% in experiment [5]; 12.8% in experiment [6].

As to `COc1ccc(/C=C2\CN(CCCC(=O)O)C(=O)C2=O)cc1`, the growth inhibition in experiment [1] was 3.6%; in experiment [2], -7.5%; in experiment [3], 0%; in experiment [4] it was -6.45%; in experiment [5] it was 4.1%; in experiment [6], -16.7%.

For the molecule `CC(CC(C)C(=O)O)C(=O)O` (stereo not given), the growth inhibition in experiment [1] is -13.5%; in experiment [2] it was -28.2%; in experiment [3], -24.1%; in experiment [4], 0.4%; in experiment [5], -47.8%; in experiment [6], 3.25%.

With `CC(=O)Nc1ccc(NCC(=O)Nn2cnc3ccc(S(=O)(=O)Nc4ccc(NC(C)=O)cc4)cc3c2=O)cc1`, the growth inhibition in experiment [1] was 5.55%; in experiment [2], -18.1%; in experiment [3] it was 16.6%; in experiment [4] it was 20.9%; in experiment [5], -0.6%; in experiment [6], 6.95%.

In the case of `COc1ccc2c(CSc3ncnc4nc[nH]c34)cc(=O)oc2c1`, the growth inhibition in experiment [1] is 12.4%; in experiment [2], 21.8%; in experiment [3] it was 13.1%; in experiment [4] it was -14.7%; in experiment [5], 25.4%; in experiment [6], 34.9%.

As for `CC1=C2CN(C(=O)OCC(C)C)CCC2C2=C(C(=O)c3ccccc3C2=O)C1C` (stereo not given), the growth inhibition in experiment [1] was 1.4%; in experiment [2] it was -3.75%; in experiment [3], 39.6%; in experiment [4], 14.6%; in experiment [5], -12.2%; in experiment [6], 44.5%.

In the case of `O=c1cc(Cl)c(=O)n(-c2ccccc2)[nH]1`, the growth inhibition was 3.5% in experiment [1]; -4.75% in experiment [2]; -3.25% in experiment [3]; -14.6% in experiment [4]; 0.9% in experiment [5]; 2.7% in experiment [6].

As for `c1ccc(C2(c3ccc(C4(c5ccccc5)Oc5ccccc5S4)[nH]3)Oc3ccccc3S2)cc1` (stereo not given), the growth inhibition in experiment [1] is 20.4%; in experiment [2], -12.2%; in experiment [3], -4.4%; in experiment [4] it was 11.6%; in experiment [5], -16.7%; in experiment [6], 20.2%.

On to `O=C(O)c1cc(Cl)cc(C(=O)O)n1`, for which the growth inhibition is -19.4% in experiment [1]; -1.75% in experiment [2]; -11.8% in experiment [3]; 16.1% in experiment [4]; 4.65% in experiment [5]; -1.7% in experiment [6].

`CNc1ccccc1C(=O)NCCCN`: the growth inhibition in experiment [1] was -10.3%; in experiment [2], -25.6%; in experiment [3], 5%; in experiment [4] it was 2.75%; in experiment [5] it was 18.8%; in experiment [6] it was 0.45%.

Turning to `CCOC(=O)c1ccc(NC(=O)Nc2cc(Cl)ccc2C)cc1`, the growth inhibition in experiment [1] was 38.9%; in experiment [2], 8.45%; in experiment [3] it was 16.1%; in experiment [4], 6.4%; in experiment [5], 36.2%; in experiment [6], 25.4%.

With `O=S1(=O)C(=C(c2ccccc2)c2ccccc2)S(=O)(=O)c2ccccc21`, the growth inhibition in experiment [1] is 39.7%; in experiment [2], 13.3%; in experiment [3], 13.9%; in experiment [4] it was 23.9%; in experiment [5] it was -6.55%; in experiment [6], 29.1%.

Turning to `CC1=NN(C(=O)Nc2ccc(Cl)cc2)C(=O)C2CCC(=O)N12` (stereo not given), the growth inhibition in experiment [1] is 2.6%; in experiment [2] it was 0.6%; in experiment [3] it was 1.1%; in experiment [4], 2.7%; in experiment [5], -0.45%; in experiment [6], 27%.

For `CCOc1cc2c(cc1C(C)c1ccc(OC)c(C)c1)OCO2` (stereo not given), the growth inhibition is 11.1% in experiment [1]; 5.6% in experiment [2]; -2.3% in experiment [3]; 74% (active) in experiment [4]; 26.2% in experiment [5]; 5.7% in experiment [6].

On to `CCOC(CC(=O)NCCNC(C)=O)OCC`, for which the growth inhibition in experiment [1] is 38%; in experiment [2] it was 4.6%; in experiment [3] it was 7.2%; in experiment [4], 2.05%; in experiment [5], 18.4%; in experiment [6], 43.1%.

Take `CN(C)C(=O)C(c1ccccc1)C(c1ccccc1)N(C)C=O` (stereo not given): the growth inhibition in experiment [1] is -3.5%; in experiment [2] it was -2.2%; in experiment [3], 0.2%; in experiment [4], -3.3%; in experiment [5], -8.3%; in experiment [6], 25.1%.

On to `COc1cc(/C=C/C(=O)c2sc(Nc3ccccc3)nc2C)ccc1O`, for which the growth inhibition in experiment [1] was 27.8%; in experiment [2], 2.8%; in experiment [3] it was 13.2%; in experiment [4] it was 0.85%; in experiment [5], 19%; in experiment [6], 28%.

Take `CCNC(=O)COc1ccc(Cl)c(C)c1`: the growth inhibition in experiment [1] was -13.6%; in experiment [2] it was -31.9%; in experiment [3], -30.4%; in experiment [4] it was -33.8%; in experiment [5] it was -23.2%; in experiment [6] it was -29.7%.

Take `C/C(=C\c1ccc(N(C)C)cc1)c1ccncc1`: the growth inhibition in experiment [1] is 63.3%; in experiment [2], 38.9%; in experiment [3] it was 68.5%; in experiment [4], 34.8%; in experiment [5], 86.7% (active); in experiment [6], 48.2%.
